The panel holds about 79,000 compounds, 15% with a hit somewhere; the sample as a whole holds those more often. A number with no mark means an inactive call. Active and inactive are the calls of the source. No stated cut-off is given here; in the data, active means growth inhibition above about 70%; inactive means the rest.
Assay: NCI Yeast Anticancer Drug Screen. Data for the sgs1 mgt1 strain (AID 161);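 further: 0% = growth of cultures given vehicle only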
Settings: S. cerevisiae sgs1 mgt1 strain, active compounds read high
Experimental: Growth inhibition of yeast strains with defined genetic alterations is measured as a screen for potential anti-cancer activity. Selected strains with alterations in DNA damage repair or cell cycle control were exposed to compounds and growth inhibition was measured relative to vehicle treated controls. The strain used in this assay is sgs1 mgt1

[1] = at 5.0 µM (retest, dose inferred, filed as 0.5)
[2] = at 50.0 µM (retest, dose inferred, filed as 5.0)

Row | SMILES | growth inhibition [1] | growth inhibition [2] | growth inhibition (at 50.0 µM)
1 | CC(C)(C)/C=N/NS(=O)(=O)c1ccccc1 | -44% | -62% | 2.5%
2 | Cc1cccc(N2C(=O)c3ccccc3C2(c2ccccc2)N2CCCCC2)c1 (configuration not stated) | 4% | 2% | 73.7% (active)
3 | OCCN1CCN(CCCN2c3cc(Cl)ccc3Sc3ccsc32)CC1 | -7% | 95% (active) | 98.7% (active)
4 | CCN(CC)C(=O)CCCCC(=O)OC(C)C | -6% | -12% | -24%
5 | COc1c(C(=O)/C(=N/Nc2ccccc2)C(C)=O)c(O)c(OC)c2occc12 | -39% | 82% (active) | 73.2% (active)
6 | CCCCN(CCCC)C(=O)c1ccc(Cl)cc1Cl | 6% | 97% (active) | 98.4% (active)
7 | CC(=C/c1ccccc1)/C=C1/NC(=S)N(/C=C2\C(=O)Oc3ccccc3C2=O)C1=O | -16% | 28% | 89.1% (active)
8 | CCC(=O)Nc1ccc(NC(C)=O)cc1 | -5% | 6% | -8.65%
9 | COc1ccc(Cc2ccccc2C(=O)O)c2ccccc12 | 97% (active) | 99% (active) | 99.5% (active)
10 | CN(/N=C/C(O)C(O)C(O)CO)c1ccccc1 (configuration not stated) | 9% | 99% (active) | 98.5% (active)
11 | Cc1ccc(C)c(C(=O)CCN)c1 | 0% | -2% | 0.3%
12 | C=C(CN(C)C)C(=O)c1ccccc1C | 13% | 86% (active) | 85% (active)
13 | COc1cc(OC)c(C/C=C/c2ccccc2)cc1O | 20% | 75% (active) | 16.3%
14 | CCCCCCCCCc1c(O)c(O)c(CCCCCCCCC)c(CCCCCCCCC)c1CCCCCCCCC | -10% | 28% | 54.9%
